This is part of a sample that, as a whole, favours compounds with a hit. Of some 83,000 tested, about 20% had one in any assay.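 Cell lines were cultured in 96-well plates, exposed to a single compound concentration, and assessed for percent growth 48 hours later.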 Unmarked numbers belong to inactive results. Active and inactive are the calls of the source. The calls were made as follows: active = growth percent below 10; inactive = the rest.
What was measured:
Experiment in all cases: NCI-60 one-dose screen, 48 h (100 = growth as untreated, 0 = no growth, -100 = all killed)
Conditions in all cases: 10 µM unless noted
[1] = tested on: RPMI-8226 leukemia
[2] = tested on: OVCAR-8 ovarian
[3] = tested on: OVCAR-5 ovarian
[4] = tested on: OVCAR-4 ovarian
[5] = tested on: SK-OV-3 ovarian
[6] = tested on: IGROV1 ovarian
[7] = tested on: OVCAR-3 ovarian
[8] = tested on: HS 578T breast
[9] = tested on: NCI/ADR-RES ovarian

Compound	growth [1]	growth [2]	growth [3]	growth [4]	growth [5]	growth [6]	growth [7]	growth [8]	growth [9]
COc1ccc(-c2cc(C#N)c(NNC(C)=O)[nH]2)cc1	123%	110%	94.7%	68.8%	179%	101%	104%	107%	109%
N#Cc1c(N)nc(Nc2nc3ccccc3[nH]2)nc1-c1ccc(Cl)cc1	94.4%	102%	107%	116%	88.4%	98.7%	127%	145%	107%
O=C(/C=C1\C(=O)N(Cc2ccccc2)c2ccccc21)c1ccc(OCCN2CCCCC2)cc1	-33.9% (active)	7.86% (active)	39.8%	-22.3% (active)	99.7%	6.02% (active)	-37% (active)	77.7%	65.7%
CN1NC(c2ccccc2)NN(C)C1=O	105%	103%	109%	101%	104%	109%	112%	113%	101%
C[n+]1c2ccccc2c(Nc2ccc(NS(=O)(=O)CCCCN=C(N)N)cc2)c2ccc(N)cc21	48.6%	54.4%	71.9%	72.9%	51%	45.9%	68.5%	34.5%	97.5%
CCn1cc(C(=O)O)c(=O)c2cc(F)c(N3CCN(S(=O)(=O)c4ccc(Cl)cc4)CC3)cc21	13.4%	12.6%	51.9%	37.7%	40.8%	9.37% (active)	28.2%	18.9%	68.7%
CCOc1ccc(/C=N/NC(=O)c2cccc3ccccc23)cc1OCC	83.8%	105%	104%	91.9%	99.2%	108%	96.4%	98.6%	97.9%
CCOC(=O)C(C)C(C)(O)c1ccccc1 (stereo unspecified)	89.9%	107%	104%	89.6%	102%	101%	107%	98.4%	99.5%
COc1ccc(C(=O)N2N=C(c3ccc(Br)cc3)CC2c2cn(-c3ccccc3)nc2-c2ccccc2)cc1 (stereo unspecified)	67.9%	31.5%	101%	67.5%	76.6%	85.2%	53.4%	85.2%	41.5%
COc1cc2c(c(OC)c1OC)C(=O)CC(c1cccc(C(=O)Nc3cccc(Br)c3)c1)O2 (stereo unspecified)	46.8%	55%	95.7%	82.7%	82%	83%	87.7%	91.5%	84.7%
Cc1ccc(C(=O)Nc2ccc(CN3CCN(C)CC3)c(C(F)(F)F)c2)cc1C#Cc1cnc(N)c2ccc(F)cc12	-59.4% (active)	-70.9% (active)	-90.2% (active)	-60.8% (active)	1.66% (active)	-82.9% (active)	-83.3% (active)	-30.2% (active)	-52.4% (active)
CCS(=O)(=O)N[C@@H]1O[C@H](COC(C)=O)C(OC(C)=O)[C@H](OC(C)=O)C1OC(C)=O (stereo partly specified)	105%	98.6%	98.8%	102%	97.3%	106%	101%		108%
CCC(C)(CC)c1ccc(O)c(C)c1	98.8%	109%	109%	109%	93.4%	106%	116%	101%	102%
Cc1ncc(C(=O)Nc2ccc(CN3CCN(C)CC3)c(C(F)(F)F)c2)cc1C#Cc1cnc(NC2CC2)c2ncccc12	-41.1% (active)	-91.7% (active)	-91.1% (active)	-60.5% (active)	43.3%	-80.4% (active)	-90.4% (active)	43%	-41.9% (active)
COc1ccc2cnc(N)c(C#Cc3cc(C(=O)Nc4ccc(CN5CCN(C)CC5)c(C(F)(F)F)c4)cnc3C)c2c1	48.1%	75.4%	-39.3% (active)	58.2%	69.4%	28.8%	93%	-16.3% (active)	78.1%
COc1ccccc1C(=O)Nc1cccc(-c2cc(=O)c3c(OC)c(OC)c(OC)cc3o2)c1	6.75% (active)	38.7%	81.2%	59.1%	100%	42.9%	51.3%	23.6%	58.3%
Br/C(=N\Nc1nn[nH]n1)c1ccccc1	102%	103%	102%	107%	98.6%	111%	120%	99.4%	100%
CCOC(=O)c1csc(-c2ccc(COC(=O)c3ccccc3)o2)n1	111%	111%	102%	116%	107%	103%	116%	111%	109%
O=C(Nc1cccc(Cn2c(=O)[nH]c3ccc(Oc4ncccn4)cc3c2=O)c1)c1cc(Cl)cc(Cl)c1	60.9%	51.4%	70%	41.5%	66.5%	49%	81.2%	56.7%	86.3%
Cc1cc2c(-c3nc4ccccc4n3C)c(O)c(O)cc2c(O)c1-c1c(C)cc2c(-c3nc4ccccc4n3C)c(O)c(O)cc2c1O	24.4%	32.1%	58.1%	70.1%	83.2%	89.7%	71.3%	28.4%	102%
COc1cc2ncnc(Nc3ccc4c(cnn4C(=O)Nc4ccccc4)c3)c2cc1OC	70.5%	103%	105%	88.5%	110%	80.7%	95.7%	102%	100%
COc1cc(CCNc2cnc3cc(N)cc(N)c3n2)cc(OC)c1	86%	98.6%	92.3%	93.8%	168%	103%	92.6%	132%	105%
CCOC(=O)CNS(=O)(=O)CC(=O)c1ccccc1	96.1%	108%	101%	85.4%	105%	94.6%	126%	124%	102%
COc1cc(OC)c(/C=C/c2ccc3ccccc3[n+]2C)c(OC)c1	-20.9% (active)	9.25% (active)	22.3%	28.8%	27.1%	14.8%	1.43% (active)	34.4%	97.4%
COC1=C(OC)C(=O)c2ccccc2C1=O	97.5%	93.3%	101%	74.9%	111%	104%	87.8%		94.3%
O=C(Nc1cccc(Cn2c(=O)[nH]c3ccc(Oc4ncccn4)cc3c2=O)c1)c1ccc(Cl)cc1	25.5%	31.8%	99%	31.5%	66%	66.9%	65.1%	49.2%	71.2%
CC(C)OC(=O)Nn1cnc2ccccc21	98.6%	111%	96.7%	126%	114%	23.8%	111%	114%	110%

Source: PubChem BioAssay (NCI)
